According to PubChem BioAssay (Tox21):
Several values for one entry are separate records, joined by “and”; a condition that tells them apart may be missing. Equal entries are not always repeated. Inconclusive results are not listed. Activity calls are given as the source filed them. Unless noted, calls follow the shape of the dose curve; as a rule, active = well fitted curve in the direction sought with a large enough effect in the repeat runs; inconclusive = weak or mixed curves; inactive = no such curve, though single readings can be large; an effect the other way counts as inactive or inconclusive.

How the values were obtained:
[1] = target: Thyrotropin receptor (Homo sapiens) (UniProt P16473); assay: qHTS assay to identify small molecule agonists of the thyroid stimulating hormone receptor (TSHR) signaling pathway (AID 1224843; calls by dose curve; also: nearly all actives have a fitted effect of over 45% in size)
Outline: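 HEK293 cells stably bearing the thyrotropin receptor were plated at 800 cells/well and challenged with compound (30 min, RT). Accumulated cAMP was quantified via cAMP-d2 competing for cryptate-tagged antibody.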

[2] = qHTS assay to identify small molecule agonists of H2AX (AID 1224845; active = well fitted activation curve with a large enough effect in the signal ratio in the repeat runs, not every such curve was filed as active; the % refers to the signal ratio)
Outline: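 Phospho-H2AX Ser139 measured by HTRF (ex 320 nm; em 665 and 620 nm) after 24 hr antibody incubation. Compounds, 15 concentrations, 0.76% DMSO, were applied to CHO-K1 cells for 3hr at 37C before lysis.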

[3] = qHTS assay to identify small molecule agonists of the hypoxia (HIF-1) signaling pathway (AID 1224846; active = well fitted activation curve with a large enough effect in the signal ratio in the repeat runs, not every such curve was filed as active; the % refers to the signal ratio)
Outline: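 HRE-bla ME-180 beta-lactamase reporter cells in medium with 0.5% dialyzed FBS, pre-incubated 5 h then exposed to compounds 17 h at 37C, 5% CO2; reporter induction read with CCF4-AM FRET substrate.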

[4] = qHTS assay to identify small molecule agonists of H2AX - cell viability counter screen (AID 1224847; calls by dose curve;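 also: wild-type CHO-K1 cells; top concentration of the series differs between compounds; nearly all actives have a fitted effect of over 30% in size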)
Outline: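 For this counter screen, overnight-attached CHO-K1 cells received test compounds (15 concentrations, 0.76% DMSO final); 3 hr later at 37C, CellTiter-Glo reagent was added and luminescence recorded after 30 min at room temperature.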

[5] = qHTS RealTime-Glo MT Cell Viability Assay in HepG2 cells - 24 hour (AID 1224867); also: nearly all actives have a fitted effect of over 50% in size
Outline: (§1)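 Cells + NanoLuc/prosubstrate dispensed (600 cells/well) → 5 h at 37 C/5% CO2 → compounds in DMSO transferred → 40 h incubation at 37 C, luminescence read at 0, 8, 16, 24, 32, 40 h.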

[6] = qHTS RealTime-Glo MT Cell Viability Assay in HepG2 cells - 40 hour (AID 1224870); also: nearly all actives have a fitted effect of over 50% in size
Outline: (§2)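 Real-time viability: cells seeded at 600 per well together with NanoLuc and cell-permeant prosubstrate, compounds added after 5 h incubation. Luminescence tracked at 0, 8, 16, 24, 32 and 40 h of exposure.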

[7] = A CellTox Green Cytotoxicity Assay to monitor cytotoxicity in HEK293 cells - 40 hour (AID 1224871); also: nearly all actives have a fitted effect of over 45% in size
Outline: (§3)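 HEK293 cells, 600/well, were preincubated 5 hours and then exposed to compounds at 37 C for up to 40 hours. A cell-impermeant cyanine dye staining dead-cell DNA was read by fluorescence at 0, 8, 16, 24, 32 and 40 h time points.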

[8] = qHTS RealTime-Glo MT Cell Viability Assay in HEK293 cells - 16 hour (AID 1224872); also: top concentration of the series differs between compounds; nearly all actives have a fitted effect of over 50% in size
Outline: (§4)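 Tox21 10K qHTS, HEK293, 600 cells/well, RealTime-Glo reagent co-dispensed with cells; 5 h preincubation, compound by pintool, 37 C, luminescence at 0–40 h.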

[9] = qHTS RealTime-Glo MT Cell Viability Assay in HepG2 cells - 8 hour (AID 1224873); also: nearly all actives have a fitted effect of over 55% in size
Outline: as §2

[10] = A CellTox Green Cytotoxicity Assay to monitor cytotoxicity in HEK293 cells - 24 hour (AID 1224875); also: series mostly up to about 77 µM; nearly all actives have a fitted effect of over 45% in size
Outline: as §3

[11] = A CellTox Green Cytotoxicity Assay to monitor cytotoxicity in HepG2 cells - 16 hour (AID 1224876); also: nearly all actives have a fitted effect of over 45% in size
Outline: (§5)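 HepG2 cells, 600/well, preincubated 5 h with CellTox Green dye, then exposed to Tox21 compounds in DMSO at 37 C for up to 40 h. Dead-cell DNA fluorescence read at the indicated time point.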

[12] = qHTS RealTime-Glo MT Cell Viability Assay in HepG2 cells - 32 hour (AID 1224877); also: nearly all actives have a fitted effect of over 55% in size
Outline: as §1

[13] = A CellTox Green Cytotoxicity Assay to monitor cytotoxicity in HepG2 cells - 24 hour (AID 1224878); also: nearly all actives have a fitted effect of over 45% in size
Outline: as §5

[14] = A CellTox Green Cytotoxicity Assay to monitor cytotoxicity in HepG2 cells - 40 hour (AID 1224879); also: nearly all actives have a fitted effect of over 40% in size
Outline: as §5

[15] = qHTS RealTime-Glo MT Cell Viability Assay in HEK293 cells - 0 hour (AID 1224880)
Outline: (§6)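 600 cells/well were plated with the nonlytic NanoLuc/prosubstrate reagent, pre-incubated 5 h, then given 23 nL of compound in DMSO. Incubation at 37 C for 40 h, with luminescence from viable-cell-reduced substrate read repeatedly from 0 h.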

[16] = qHTS assay to identify small molecule agonists of the hypoxia (HIF-1) signaling pathway - cell viability counter screen (AID 1224844; calls by dose curve; also: nearly all actives have a fitted effect of over 50% in size)
Outline: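 HRE-bla ME-180 cells, 2,000/well in 0.5% dialyzed FBS medium, treated 17 h at 37C with compounds. Viability read in the same wells as the bla reporter, by CellTiter-Glo luminescence after 30 min at room temperature.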

[17] = qHTS RealTime-Glo MT Cell Viability Assay in HEK293 cells - 32 hour (AID 1224868)
Outline: as §4

[18] = A CellTox Green Cytotoxicity Assay to monitor cytotoxicity in HEK293 cells - 0 hour (AID 1224869); also: nearly all actives have a fitted effect of over 50% in size
Outline: as §3

[19] = qHTS RealTime-Glo MT Cell Viability Assay in HEK293 cells - 40 hour (AID 1224874); conditions: RealTime-Glo luminescence; max response: stronger effect = lower value; also: nearly all actives have a fitted effect of over 50% in size
Outline: as §6

[20] = qHTS assay to identify small molecule agonists of the estrogen related receptor (ERR) signaling pathway from Tox21 library (AID 1224849; calls by dose curve; also: nearly all actives have a fitted effect of over 15% in size)
Outline: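 ERR reporter cells (NTP line) pre-incubated 6 hours at 37 C, then exposed to compounds for 18 hours at 37 C. ONE-Glo luciferase luminescence was read after 30 minutes at room temperature.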
% is scaled to controls: 0 for no effect and ±100 for the full control effect.

Thyrotropin receptor (Homo sapiens), sequence (P16473 whole entry, looked up): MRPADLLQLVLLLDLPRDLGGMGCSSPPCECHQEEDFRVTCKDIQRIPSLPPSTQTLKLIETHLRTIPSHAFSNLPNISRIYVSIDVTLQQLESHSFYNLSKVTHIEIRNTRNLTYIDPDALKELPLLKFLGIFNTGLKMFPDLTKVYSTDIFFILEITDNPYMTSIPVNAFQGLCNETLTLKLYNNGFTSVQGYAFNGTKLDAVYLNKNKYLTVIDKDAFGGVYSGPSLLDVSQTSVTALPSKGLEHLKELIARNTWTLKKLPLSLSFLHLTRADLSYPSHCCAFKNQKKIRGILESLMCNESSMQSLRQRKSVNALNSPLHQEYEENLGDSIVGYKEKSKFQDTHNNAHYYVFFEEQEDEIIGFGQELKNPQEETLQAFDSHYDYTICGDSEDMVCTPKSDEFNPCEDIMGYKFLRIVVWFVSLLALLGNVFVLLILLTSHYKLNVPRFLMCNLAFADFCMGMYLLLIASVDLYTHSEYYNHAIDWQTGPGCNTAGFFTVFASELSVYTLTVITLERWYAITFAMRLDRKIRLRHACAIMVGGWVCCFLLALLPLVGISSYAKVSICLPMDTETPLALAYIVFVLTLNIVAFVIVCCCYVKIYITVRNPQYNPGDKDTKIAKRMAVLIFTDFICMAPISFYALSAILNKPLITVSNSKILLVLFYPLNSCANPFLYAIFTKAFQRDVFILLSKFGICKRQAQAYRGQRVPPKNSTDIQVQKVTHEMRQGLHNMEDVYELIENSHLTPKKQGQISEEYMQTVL

CC(=O)OCc1ccccc1
inactive: outcome [1] | outcome [2] | outcome [3] | outcome [4] | Potency [5] | outcome [6] | Potency [7] | Potency [8] | Potency [9] | Potency [10] | outcome [11] | outcome [12] | Potency [13] | Potency [14] | outcome [15]

COc1ccc([N+](=O)[O-])cc1N
inactive: outcome [16] | outcome [2] | outcome [3] | outcome [4] | Potency [5] | Potency [17] | outcome [18] | outcome [6] | Potency [7] | Potency [8] | Potency [9] | max response [19] -5.95% and 0.4% | Potency [10] | outcome [11] | outcome [12] | Potency [13] | Potency [14] | outcome [15]

CC(C)(C#N)c1cc(Cn2cncn2)cc(C(C)(C)C#N)c1
inactive: outcome [16] | outcome [2] | outcome [3] | outcome [4] | outcome [20] | Potency [5] | Potency [17] | outcome [18] | outcome [6] | Potency [7] | Potency [8] | Potency [9] | max response [19] 0.713% and 4.85% | Potency [10] | outcome [11] | outcome [12] | Potency [13] | Potency [14] | outcome [15]

CC(CCl)OP(=O)(OC(C)CCl)OC(C)CCl (configuration not stated)
inactive: outcome [16] | outcome [2] | outcome [3] | outcome [4] | outcome [20] | Potency [5] | Potency [17] | outcome [18] | outcome [6] | Potency [7] | Potency [8] | Potency [9] | max response [19] -21.3% and -15.3% | Potency [10] | outcome [11] | outcome [12] | Potency [13] | Potency [14] | outcome [15]

Cc1ccc(C(C)C)c(O)c1
inactive: outcome [16] | outcome [2] | outcome [3] | outcome [4] | outcome [20] | Potency [5] | Potency [17] | outcome [6] | Potency [7] | Potency [8] | Potency [9] | max response [19] -11.7% and 0.827% | Potency [10] | outcome [11] | outcome [12] | Potency [13] | Potency [14] | outcome [15]

CC(C)(C)c1cc(Cc2cc(C(C)(C)C)c(O)c(C(C)(C)C)c2)cc(C(C)(C)C)c1O
inactive: outcome [1] | outcome [2] | outcome [3] | outcome [4] | Potency [5] | Potency [17] | outcome [6] | Potency [7] | Potency [8] | Potency [9] | Potency [10] | outcome [11] | outcome [12] | Potency [13] | Potency [14] | outcome [15]

CC1(C)OC[C@@H]2O[C@@]3(C(=O)O)OC(C)(C)O[C@H]3[C@@H]2O1
inactive: outcome [1] | outcome [2] | outcome [3] | outcome [4] | Potency [5] | outcome [18] | outcome [6] | Potency [7] | Potency [8] | Potency [9] | max response [19] -6.82% and 4.68% | Potency [10] | outcome [11] | outcome [12] | Potency [13] | Potency [14] | outcome [15]
